The values below come from PubChem BioAssay AID894 (National Center for Advancing Translational Sciences (NCATS), 2007).

Screen size: about 150,000 compounds; about 6,500 (4.3%) were called active. Inconclusive results (about 12%) are left out. The sample holds actives, similar compounds and a random draw of the others, so the mix is not that of the screen. Calls follow the shape of the dose curve; as a rule, active = well fitted inhibition curve with a large enough effect (not every such curve was filed as active); inconclusive = small, poorly fitted or top-dose-only effect, or another doubt; inactive = no such curve, though single readings can be large or run the other way.
% is scaled to controls: 0 for no effect and ±100 for the full control effect; potency is read from the fitted curve at half-maximal effect.

Chain of 15-hydroxyprostaglandin dehydrogenase [NAD(+)] (Homo sapiens) (P15428 whole entry, looked up): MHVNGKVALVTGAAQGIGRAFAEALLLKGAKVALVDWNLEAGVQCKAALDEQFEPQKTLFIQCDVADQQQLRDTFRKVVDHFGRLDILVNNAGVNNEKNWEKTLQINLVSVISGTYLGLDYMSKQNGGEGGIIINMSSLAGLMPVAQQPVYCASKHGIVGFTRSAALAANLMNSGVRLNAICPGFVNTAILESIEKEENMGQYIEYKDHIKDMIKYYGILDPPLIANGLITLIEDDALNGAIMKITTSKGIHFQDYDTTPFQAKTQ

For this experiment, the target named is 15-hydroxyprostaglandin dehydrogenase [NAD(+)] (Homo sapiens) (UniProt P15428). Kind of experiment: qHTS Assay for Inhibitors of HPGD (15-Hydroxyprostaglandin Dehydrogenase). The following applies: purified HPGD, NADH fluorescence kinetic, PGE2 substrate; activity change, negative = inhibition: active compounds read low. In short, it runs like this:
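20 nM HPGD preincubated 15 min at room temperature with compound in 50 mM Tris-HCl pH 8, 0.01% Tween 20. Started with 1 mM NAD+ and 30 uM prostaglandin E2; NADH fluorescence (360/450 nm) read 5 times over 30-s intervals, last minus first.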
In general terms: In qHTS, concentration-response curves come from the screen itself.
For `c1ccc(-c2noc(-c3cccs3)n2)nc1`, the activity change, negative = inhibition was -8.74% (inactive).
Regarding `Cc1ccc(NC(=O)CC2S/C(=N/N=C3\CCCc4ccccc43)NC2=O)cc1` (centres undefined), the activity change, negative = inhibition is -13.9% (inactive).
As for `Cc1cc(=O)n2nc(N3CCCC(C(=O)NCCC4=CCCCC4)C3)sc2n1` (centres undefined), the activity change, negative = inhibition was -11.9% (inactive).
On to `O=C(NCc1ccco1)c1cc(-c2cccnc2)nc2ccc(Cl)cc12`, for which the activity change, negative = inhibition is -28% (inactive).
As to `O=C(CSc1nc(-c2ccco2)cc(C(F)(F)F)n1)NCc1cccs1`, the activity change, negative = inhibition is -3.58% (inactive).
For the molecule `O=S(=O)(NCCc1ccncc1)c1ccccc1`, the activity change, negative = inhibition was -10.2% (inactive).
Consider `Cc1ccc(C(=O)N/N=C/c2sc(=O)n(Cc3cccc(C(=O)O)c3)c2Cl)cc1`, for which the Potency was 28.2 µM (active).
As for `CC(=O)N/C(=C/c1ccc(OC(F)F)cc1)C(=O)O`, the activity change, negative = inhibition was -3.55% (inactive).
`COc1cccc(NC(=O)c2nn(C34CC5CC(CC(C5)C3)C4)cc2[N+](=O)[O-])c1`: the activity change, negative = inhibition is -4.79% (inactive).
Consider `CCOc1ccccc1/C=c1\sc2nc(-c3ccco3)nn2c1=O`, for which the Potency is 17.8 µM (active).
For `COc1cc(OC)cc(C(=O)NCCSCc2ccco2)c1`, the Potency was 20 µM (active).
In the case of `CNS(=O)(=O)c1ccc(N2CCCC2=O)c([N+](=O)[O-])c1`, the activity change, negative = inhibition is -12.5% (inactive).
Consider `Cc1ccc(/C=N/NC(=O)c2sccc2OCc2ccc(F)cc2)cc1`, for which the Potency is 31.6 µM (active).
Turning to `COC(=O)c1ccc(COC(=O)c2c(C)nn(Cc3ccccc3Cl)c2Cl)o1`, the activity change, negative = inhibition is -23% (inactive).
Turning to `CSC(=S)N/N=C/c1c[nH]c2ccccc12`, the activity change, negative = inhibition was -6.73% (inactive).
In the case of `O=C(c1cc(-c2cccc(O)c2)on1)N1CCc2ccccc2C1`, the Potency was 25.1 µM (active).
In the case of `O=C(C1CCN(c2nnc(-n3cccc3)s2)CC1)N1CCc2ccccc2C1`, the Potency is 14.1 µM (active).
As to `CN(C)S(=O)(=O)c1ccc(N2CCCC2=O)c([N+](=O)[O-])c1`, the activity change, negative = inhibition is -7.1% (inactive).
With `O=C(Cc1cccs1)Nc1cccc(-c2nc3ccccc3[nH]2)c1`, the activity change, negative = inhibition was -8.46% (inactive).
On to `COc1cc(CN2CC(C)CC(C)C2)cc([N+](=O)[O-])c1O` (centres undefined), for which the activity change, negative = inhibition was -17.1% (inactive).
With `CCOC(=O)c1ccc(N2C(=O)CC(N(C)Cc3ccccc3)C2=O)cc1` (centres undefined), the activity change, negative = inhibition was -4.27% (inactive).
Take `COc1ccc(N2C(=O)CC(SC(C)C)C2=O)cc1` (centres undefined): the activity change, negative = inhibition is -4.33% (inactive).
Consider `CCCSc1nc2c(c(=O)[nH]c(=O)n2C)n1CCc1ccccc1`, for which the activity change, negative = inhibition is -20.7% (inactive).
In the case of `C[C@H]1Cc2c(COc3ccccc3)nc3c(c2CO1)CN(C(=O)NCc1ccco1)CC3`, the activity change, negative = inhibition was -1.13% (inactive).
Same read-out and setting: as for `Cc1ccccc1N/C(SCc1ccc(Cl)cc1)=C(/C#N)C(N)=O`, the figure is -18.2% (inactive); as for `Cc1ccc(-n2[nH]c(C)c(/C=N/NC(=O)c3cccc([N+](=O)[O-])c3)c2=O)cc1C`, -25.4% (inactive).
As to `CC1CCCCN1CC(=O)NCc1ccc2c(c1)OCO2` (centres undefined), the Potency is 8.91 µM (active).
Turning to `COc1ccccc1-n1cnc2cc(C(=O)NCC3CCCO3)ccc21` (centres undefined), the Potency is 12.6 µM (active).
Regarding `CN(Cc1ccccc1)C(=O)CCc1ccccc1`, the activity change, negative = inhibition was -14.5% (inactive).
As to `Cc1nc2ccccc2nc(C)c1=NOCc1ccc(Cl)cc1Cl`, the activity change, negative = inhibition was -8.26% (inactive).
As to `CC(C)CNC(=O)COC(=O)/C=C/c1ccccc1[N+](=O)[O-]`, the Potency is 28.2 µM (active).
With `O=C(Nc1cn(-c2ccccc2)nc1-c1ccccc1)c1ccccc1`, the activity change, negative = inhibition was -2.03% (inactive).
The same measure, in the same setting: next, `Cc1nc2ccc(C(=O)N3CCN(c4ccccc4)CC3)cc2s1`: -2.92% (inactive); `S=C(NCCc1ccccc1)NCc1ccccc1Cl`: -18.9% (inactive).
Consider `CC(C)=C1C2CCC1C1C(=O)N(NC(=O)c3ccco3)C(=O)C21` (centres undefined), for which the activity change, negative = inhibition is -7.1% (inactive).
Still for that read-out and setting: as for `O=C(Nc1ccc2c(c1)OCCO2)c1ccncc1`, the figure is -1.78% (inactive); as for `Nc1nc(NC(=O)/C=C/c2ccccc2)nn1-c1ccccc1`, -3.01% (inactive).
Regarding `N#Cc1cccc(CS(=O)(=O)c2nnnn2-c2cc(C(F)(F)F)cc(C(F)(F)F)c2)c1`, the activity change, negative = inhibition is -8.91% (inactive).
`Cc1ccc(Cc2c(C)nc3nc(SCC(=O)NCCN4CCOCC4)nn3c2C)cc1`: the activity change, negative = inhibition is -11.4% (inactive).
As for `CN(C)/N=C/c1cc(Cl)cc([N+](=O)[O-])c1O`, the activity change, negative = inhibition is -18.9% (inactive).
Regarding `COc1ccccc1N1CCN(C(=O)C(=O)N/N=C/c2ccccc2F)CC1`, the activity change, negative = inhibition was -6.15% (inactive).
Same read-out and setting: as for `CCOC(=O)C1=C(c2ccc(OC)cc2)C(=O)c2ccccc2C1=O`, the figure is -6.53% (inactive); as for `CCCCOC(=O)c1ccc(NC(c2ccc(C)cc2)P(=O)(OC)OC)cc1` (centres undefined), -21.8% (inactive).
Regarding `COc1ccc(O)c(C(=O)c2cnc3onc(C(C)C)c3c2)c1`, the activity change, negative = inhibition is -14.6% (inactive).
As to `O=C(CNC(c1ccccc1)c1ccccc1)Nc1ccc(F)cc1`, the activity change, negative = inhibition was -9.88% (inactive).
As to `O=C(N/N=C/c1c(Cl)[nH]c2ccccc12)c1sc2ccccc2c1Cl`, the activity change, negative = inhibition was -16.9% (inactive).
As for `CCCSc1nc2[nH]ncc2c(=O)[nH]1`, the activity change, negative = inhibition is -15.8% (inactive).
As for `CCOCC(=O)Nc1cc(OC)c(Cl)cc1OC`, the activity change, negative = inhibition is -3.42% (inactive).
On the same count and under the same terms, as for `COc1ccc(S(=O)(=O)NC(C)C)cc1C(=O)NC1CCCCC1`, the figure is -17.6% (inactive); as for `CC(=O)Nc1cccc(/C(C)=N/NC(=O)c2ccccc2Cl)c1`, -5.88% (inactive); as for `CCOC(=O)C1=C(C)NC(=O)N(C(C)=O)C1c1ccc(Cl)cc1` (centres undefined), 0.0111% (inactive).
As for `Cc1cccc(NC(=S)N(CCN(C)C)C(C)c2ccco2)c1` (centres undefined), the activity change, negative = inhibition is -15.4% (inactive).
In the case of `CC(C)c1ccc(N2CCN(C(=O)c3ccccc3NC(=O)/C=C(\C(=O)O)c3ccccc3)CC2)cc1`, the Potency is 35.5 µM (active).
For the molecule `CCC(=O)Nc1sc(C(=O)N2CCCCC2)c(C)c1C#N`, the Potency is 4.47 µM (active).
`Cc1scc(C(=O)NNC(=S)NCC(C)C)c1C`: the activity change, negative = inhibition was -5.27% (inactive).
For the molecule `CC1=C(C/C=C(\C)CCCC(C)CCCC(C)CCCC(C)C)C(=O)c2ccccc2C1=O` (centres undefined), the activity change, negative = inhibition was -10.7% (inactive).
As to `O=C(Nc1ccccc1)c1cc2ccccc2[nH]1`, the activity change, negative = inhibition is -6.75% (inactive).
The same measure, in the same setting: as for `CC(C)C(=O)Nc1ccc(C(=O)NNC(=O)c2cccs2)cc1`, the figure is -13.5% (inactive).
`Cc1sc2nc(SCC(N)=O)n(C)c(=O)c2c1C`: the activity change, negative = inhibition was -0.652% (inactive).
